Reference: PubChem BioAssay AID493131 (Broad Institute, 2011)
The campaign covered roughly 340,000 compounds. About 3,300 (0.97%) were called active. The sample as a whole holds a higher share of actives than the screen did. Unmarked numbers belong to inactive results.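 Rule for the calls: active = mean activation above about 17%, with every replicate also reaching it (limit read from the data, passing the limit was not always enough); inconclusive = only one of the two conditions met; inactive = the rest.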

What follows are compounds tested against Protein FosB (Mus musculus) (UniProt P13346) (assay: activators of delta FosB homodimer, primary screen, biochemical, fluorescence polarization, TAMRA-CDK5 oligo, single point (AID 493131;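 note: fluorescence polarization rise as delta FosB binds a TAMRA Cdk5 AP-1 oligo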)). Conditions: purified delta FosB, at 25 µM, stronger effect = higher value, percent of positive-control signal above neutral wells.
Protein FosB (Mus musculus), sequence (P13346 whole entry, looked up): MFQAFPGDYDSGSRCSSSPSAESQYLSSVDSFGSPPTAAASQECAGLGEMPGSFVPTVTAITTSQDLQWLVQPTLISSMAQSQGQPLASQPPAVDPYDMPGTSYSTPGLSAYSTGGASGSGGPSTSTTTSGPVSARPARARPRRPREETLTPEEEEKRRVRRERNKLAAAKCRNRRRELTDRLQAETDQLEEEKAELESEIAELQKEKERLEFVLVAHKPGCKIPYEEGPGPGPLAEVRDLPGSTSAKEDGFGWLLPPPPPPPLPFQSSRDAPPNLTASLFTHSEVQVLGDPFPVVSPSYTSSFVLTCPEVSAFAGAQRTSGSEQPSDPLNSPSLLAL
`Cc1nn(CC(=O)N2CCCCC2)c(=O)c2nn(-c3ccccc3)c(C)c12` showed an activation of -5.62%.
In the case of `O=c1c2ccccc2oc2nc3n(c(=O)c12)CCCS3`, the activation is reported as -28.8%.
Compound `O=S(=O)(c1ccc(Cl)cc1)c1nc(-c2ccccc2F)oc1NCCN1CCOCC1` has an activation of -12.7%.
`CCCCOc1ccc(NC(=O)CSCC(=O)OCC)cc1` gave an activation of -6.39%.
Work on `O=C(CN1C(=O)c2cccc3cccc(c23)C1=O)N1CCCCC1` yielded an activation of 2.41%.
`Cc1cc(=O)oc2cc(OC(C)C(=O)Nc3ccc(N4CCOCC4)cc3)ccc12` (centres undefined) was tested, and the activation was 14.2%.
`Cc1ccc(OCC(=O)NCCCNC(=O)c2cccnc2)cc1C` gave an activation of 2.57%.
In the case of `COC(=O)c1scc(C)c1NC(=O)CSc1ccc(Cl)cc1`, the activation is reported as 35% (active).
Work on `CCOc1ccc(-n2c(SCC(=O)OC)nc3sc4c(c3c2=O)CCN(C)C4)cc1` yielded an activation of -0.804%.
`COc1cc(C(=S)NCc2ccccc2)cc(Br)c1O` was tested, and the activation was -3.42%.
`O=C(O)C1CCN(S(=O)(=O)N2CCOCC2)CC1` showed an activation of 1.05%.
In the case of `COc1ccc(Cn2c(O)c(/C=C3/C=CC=N3)c(=O)[nH]c2=O)cc1`, the activation is reported as 25.7% (active).
With `Cn1c(=O)oc2cc(S(=O)(=O)N3CCC(C(=O)Nc4ccc(OC(F)(F)F)cc4)CC3)ccc21` the activation was 32.2% (active).
`Cc1ccc(NC(=O)/C(=C\c2ccccc2)NC(=O)c2ccco2)cc1` was tested, and the activation was 10.9%.
In the case of `Cc1ccc(OS(=O)Nc2cccc3nccnc23)cc1` (centres undefined), the activation is reported as -0.877%.
With `Cc1cc(NC(=O)Nc2c[nH]c(=O)[nH]c2=O)ccc1Br` the activation was 27% (active).
For `COc1ccc(C(=O)NN2C(=O)C3C(c4ccccc4)C=CC(c4ccccc4)C3C2=O)cc1` (centres undefined), the activation was -10.4%.
`COc1ccc(Cn2c(=O)cc(C)[nH]c2=S)cc1` gave an activation of -1.58%.
Compound `COc1cccc(-c2cc3nc4c(c(N5CCC6(CC5)OCCO6)n3n2)CCCC4)c1` has an activation of -1.84%.
Compound `Cc1cc(Nc2cc(N3CCN(C)CC3)nc(Sc3ccc(NC(=O)C4CC4)cc3)n2)n[nH]1` has an activation of 3.28%.
With `CCCCOc1ccc(CON(C(C)=O)C(C)=O)cc1Cl` the activation was -3.14%.
`O=C(Nc1ccc(Br)cn1)C1CCN(S(=O)(=O)c2cccs2)CC1` was tested, and the activation was 0.962%.
`COc1ccc(-c2cc3ncccc3cn2)cc1` showed an activation of -21.2%.
`CCCOc1ccc(C(=O)C(CCC(CNCC)C(=O)c2ccc(OCCC)cc2)CNCC)cc1` (centres undefined) was tested, and the activation was 18.7% (active).
Compound `CC1COc2ccccc2N1C(=O)c1cccnc1Cl` (centres undefined) has an activation of -2.06%.
`COC(=O)C1=C(O)/C(=C/c2ccc(OCC(=O)Nc3ccccc3)cc2)N=C1C` gave an activation of 13.8%.
In the case of `O=C(Cn1cc(-c2nnnn2-c2ccc(Cl)cc2)c(=O)c2ccccc21)c1ccccc1`, the activation is reported as 114% (active).
In the case of `Cc1ccc(NC(=O)COc2ccc(/C=N\NC(=O)c3cccnc3)cc2)cc1C`, the activation is reported as 82.7% (active).
`CCN(CC(=O)NCc1cccs1)c1nnnn1-c1ccccc1` showed an activation of 1.6%.
`COc1ccc(C(=O)n2nc(C)c(Br)c2C)cc1OC` gave an activation of 3.74%.
In the case of `O=C(Nc1nc(-c2ccc(-c3ccccc3)cc2)cs1)c1cnccn1`, the activation is reported as 21.9% (active).
Work on `CCC(CO)Oc1cc(NC(=O)c2cccc(F)c2)c2ncn(C(C)C)c2c1` (centres undefined) yielded an activation of 7.98%.
Compound `O=C1CC(Sc2ncn[nH]2)C(=O)N1c1ccccc1` (centres undefined) has an activation of 1.52%.
`Cc1sc2ncnc(N3CCC(C(=O)Nc4ccc(F)cc4Cl)CC3)c2c1C` gave an activation of -2.12%.
For `COc1ccc2sc(-c3ccc(N(C)C)cc3)c(C#CCO)c2c1`, the activation was -9.84%.
`CCCCn1c(N)c(N(CC(C)C)C(=O)c2ccc(-n3c(C)ccc3C)cc2)c(=O)[nH]c1=O` gave an activation of 8.61%.
For `CCOc1ccccc1NC(=O)Cn1nnc(C(=O)NCc2cccs2)c1N`, the activation was 28.6% (active).
For `Cc1nnc(NC(=O)c2ccc3nccnc3c2)s1`, the activation was 1.3%.
Compound `COc1ccc(S(=O)(=O)N2CCCCC2)cc1NC(=O)c1cc([N+](=O)[O-])ccc1N1CCOCC1` has an activation of 5.22%.
With `COc1cccc(NC(=O)Cn2c3ccc(F)cc3c3nc4n(c(=O)c32)CCS4)c1` the activation was 20.4% (active).
`CCc1ccc(CNC(=O)C2CC(=O)N(CCc3ccc(C)cc3)C2)cc1` (centres undefined) showed an activation of -3.6%.
`COc1ccc(N(C)S(=O)(=O)c2ccc3c(c2)CC(C)N3C(=O)C2CC2)c(OC)c1` (centres undefined) showed an activation of -12.2%.
`c1ccc2c(CCN3CCNC[C@H]3Cc3cccc4ccccc34)cccc2c1` was tested, and the activation was 12.1%.
`O=C(Nc1cc(-c2nc3ncccc3o2)ccc1Cl)c1ccco1` was tested, and the activation was -46.8%.
`O=C1CCNCCN1[C@H](CO)Cc1ccccc1` showed an activation of -2.28%.
With `CCn1c(NC(=O)c2ccccc2)c(-c2cccs2)c(=O)c2ccccc21` the activation was -4.73%.
In the case of `Cc1cccc(C(=O)Nc2ccccc2-c2nnn(CC(=O)Nc3ccc4c(c3)OCCO4)n2)c1`, the activation is reported as 20.1% (active).
With `Cc1nc(-c2ccc(Cl)cc2)sc1C1(C)CC(c2ccc(Br)cc2)=NO1` (centres undefined) the activation was -6.82%.
With `O=C(Nc1ccc2ccccc2c1)/C(=C\c1ccc2c(c1)OCO2)NC(=O)c1ccco1` the activation was 5.94%.
For `COc1ccc(C)cc1NC(=O)CSc1ccc(Cl)cc1`, the activation was -7.74%.
Compound `CCCCN(C(=O)c1ccc(OC(F)(F)F)cc1)c1c(N)n(CCC)c(=O)[nH]c1=O` has an activation of -2.28%.
`CCc1nc2oc3ccccc3c(=O)c2c(=O)n1Cc1ccc(OC)cc1` was tested, and the activation was -18.5%.
In the case of `COc1cccc(/C=N/NC(=O)c2[nH]nc3c2CCc2ccccc2-3)c1O`, the activation is reported as 76.1% (active).
For `Cc1ccc(S(=O)(=O)NCC(=O)Nc2ccc3c(c2)OCCO3)cc1`, the activation was -0.347%.
`CCN(CC)CCNC(=O)c1sc2ncn(CC(=O)Nc3ccc(C)c(Cl)c3)c(=O)c2c1C` gave an activation of -141%.
`Cc1ccc(-c2cc(C(=O)NCc3cn(C)nc3C)c3cc(Br)ccc3n2)cc1` was tested, and the activation was 36.8% (active).
`O=C(CNS(=O)(=O)c1ccc(Br)s1)NCc1ccc2c(c1)OCO2` gave an activation of -7.24%.
`CC(C)C(NC(=O)c1cccc(S(=O)(=O)N2CCOCC2)c1)C(=O)NCCc1ccccn1` (centres undefined) was tested, and the activation was -1.29%.
In the case of `CCc1cccc(NC(=O)COC(=O)c2cc(=O)c3ccccc3o2)c1`, the activation is reported as -5.91%.
Work on `O=C(CCc1nnc(CCCCc2ccccc2)o1)NC(c1cccnc1)C(F)(F)F` (centres undefined) yielded an activation of -5.13%.
`COc1ccccc1CNC(=O)COC(=O)CNS(=O)(=O)c1ccc(NC(C)=O)cc1` showed an activation of 0.477%.
In the case of `O=C(Nc1ccccc1)Nc1nnc(COc2ccccc2F)s1`, the activation is reported as 28.4% (active).
`CC(Sc1nncn1C)C(=O)Nc1ccccc1-c1ccccc1` (centres undefined) gave an activation of -4.45%.
`CS(=O)(=O)N1CCc2nc(-c3ccccc3)sc2C1` gave an activation of -1.76%.
With `O=C(Cc1ccc(Cl)cc1)c1ccccc1` the activation was -2.82%.
`CS(=O)(=O)N(CC(=O)N1CCCC1)Cc1ccccc1` showed an activation of -9%.
With `COc1ccc(S(=O)(=O)N2CCC(C(=O)NCCC(=O)NCc3cccc(OC)c3)CC2)cc1` the activation was -3.09%.
In the case of `CC(NC(=O)COC(=O)CCC(=O)c1ccc(Cl)cc1)c1ccccc1` (centres undefined), the activation is reported as -9.29%.
In the case of `CCOC(=O)C1=C(O)/C(=C/c2ccc(OCC(=O)Nc3ccc(C)cc3)cc2)N=C1C`, the activation is reported as 30.5% (active).
`Cn1nnc(NC(=S)NC(=O)c2ccccc2)n1` gave an activation of -9.58%.
For `O=C(NCc1ccco1)c1cc2sccc2n1Cc1ccc(F)cc1`, the activation was -6.3%.
`COc1cc(-c2nnc(Cn3cc(C(F)(F)F)ccc3=O)o2)cc(OC)c1OC` was tested, and the activation was -9.47%.
Compound `O=C(N/C(=C\c1ccc([N+](=O)[O-])cc1)C(=O)N1CCCCC1)c1ccco1` has an activation of -1.72%.
Work on `CC(=O)N1CC(=O)N(CC(=O)Nc2ccc(Br)cc2)C1=S` yielded an activation of -0.232%.
`CCN1C(=NCCc2cccnc2)N[C@@H](c2ccccc2)C(C(=O)OC)=C1C` was tested, and the activation was -0.917%.
With `CC(C)NS(=O)(=O)c1ccc(OCC(=O)Nc2ccc3c(c2)OCCO3)cc1` the activation was -10.5%.
In the case of `O=C(Nn1cnc2ccccc2c1=O)c1ccc(F)cc1Cl`, the activation is reported as -11%.
With `CC[C@@H](C)[C@@H]1CN([C@@H](C)CN2CCC[C@H]2CN2C(N)=NC[C@H]2C(C)C)C(=N)N1CCc1ccc(Cl)c(Cl)c1` the activation was 23.1% (active).
In the case of `COc1ccc2oc(C(=O)OCC(=O)N(CC(C)C)c3c(N)n(Cc4ccccc4)c(=O)[nH]c3=O)c(C)c2c1`, the activation is reported as 3.39%.
